Cav32 inh – Cav3.2 calcium influx blockers – cell-based, Fluo-4 calcium fluorescence, FDSS, MLSMR library, primary screen. Cav3.2-expressing cells; hits give low values. B-score at 10 µM. hit rate 4% among 100,000;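 active = single-dose well whose peak fluorescence ratio is a statistical outlier from its plate by either plate-standardised score or position-corrected B-score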
CYP2C19 inhib – blockers of cytochrome P450 2C19 activity – biochemical, luminescence, ADME assay, primary screen. P33261. AID 778, 2007. hit rate 21% among 96,000. inhibition, % at 5 µM. CYP2C19 Supersomes, luciferin-H EGE luminescence, 30 min;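 active = CYP2C19 inhibition above a set limit at 5 µM in the primary screen, cut at about 50% in these data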
Pyk2 oligo antag – antagonists of Pyk2 self-association, primary screen, Q293 cells, FERM NanoBiT luminescence, HTS | Protein-tyrosine kinase 2-beta (Homo sapiens), Q14289 | hits give low values | z-score (the deposit names both 25 µM and 10 µM) | hit rate 0.83% among 99,000 | AID 1347419, 2020;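 active = Z-score of -3 or lower, scaled per plate to the spread of control and sample wells; inactive = z-score above -3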;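 also: negative z-score means lost luminescence so less FERM oligomerization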
CYP2C19 activ – human CYP2C19 activators, primary screen, biochemical, luminescence; activation factor at 5 µM; recombinant CYP2C19, luciferin-H EGE luminescence; hits give high values; 0 = fully inhibited enzyme, 1 = untreated enzyme; Cytochrome P450 2C19 (Homo sapiens), P33261; 96,000 tested, under 10 active;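 active = activation factor of at least 2 at 5 µM in the primary screen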
CYP2C9 inh – blockers of cytochrome P450 2C9 activity – biochemical, luminescence, ADME assay, primary screen | P11712 | CYP2C9 Supersomes, luciferin-H conversion | inhibition, % at 5 µM | hit rate 20% among 96,000 | AID 777, 2007;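 active = blocking of liver enzyme CYP2C9 beyond about 50% at 5 µM, limit read from the data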
CYP2C9 activ – human CYP2C9 activators, primary screen, biochemical, luminescence | Cytochrome P450 2C9 (Homo sapiens), P11712 | recombinant CYP2C9, luciferin-H conversion; hits give high values; factor 1 = untreated enzyme, 0 = blocked | activation factor at 5 µM | hit rate 1.4% among 96,000;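 active = activation factor of 2 or more for CYP2C9 at a 5 µM dose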
A number is an active result; – = inactive; · = no result shown. An excerpt weighted towards active compounds, which were near 27% of everything screened.

SMILES | Cav32 inh | CYP2C19 inhib | Pyk2 oligo antag | CYP2C19 activ | CYP2C9 inh | CYP2C9 activ
C=CCn1c(O)c(C(C)=NCc2cc(OC)cc(OC)c2)c(=O)[nH]c1=O | – | 83 | – | – | 85 | –
C/C(=N\NC(=O)c1ccncc1)c1c(O)[nH]c(=O)[nH]c1=O | – | · | · | · | · | ·
Cc1cccc(CN2CCN(Cc3ccc(Cl)cc3)CC2)c1 | – | – | – | – | – | –
N=C(N)c1c(O)n(C2CCCCC2)c(=O)n(C2CCCCC2)c1=O | – | – | – | – | – | –
COc1cccc(-c2cc(C(F)(F)F)n3nc(C(=O)N4CCC5(CC4)OCCO5)cc3n2)c1 | – | 77 | – | – | 69 | –
CCOc1ccccc1N1C(=O)NC(=O)/C(=C/c2ccc3c4c(cccc24)CC3)C1=O | – | – | – | – | – | 4.1
Cc1c2cnn(CC(=O)N3CCC4(CC3)OCCO4)c(=O)c2c(C)n1Cc1ccc(F)cc1 | – | 53 | – | – | – | –
O=C(Nc1ccc(Cl)cc1C(=O)c1ccccc1)c1ccc(Br)o1 | – | – | – | – | – | –
COCCOC(=O)C1=C(C)OC(N)=C(C(=O)OC)C12C(=O)Nc1ccccc12 (stereo not drawn) | – | – | – | – | – | –
O=C(Cn1ncc2ccccc21)N1CCC2(CC1)OCCO2 | – | 55 | – | – | – | –
FC(F)(F)c1ccccc1CN1CCN(Cc2ccccc2)CC1 | – | 69 | – | – | – | –
Cc1ccc2cccc(OC(=O)N(C)c3ccccc3)c2n1 | – | 90 | – | – | – | –
O=C(CNC1CCCCC1)N1CCC2(CC1)OCCO2 | – | – | – | – | – | –
COc1cc(/C=N/NP(=S)(c2ccccc2)c2ccccc2)ccc1O | – | – | – | – | 82 | –
O=C(C(Cc1ccccc1)NS(=O)(=O)c1ccc(F)cc1)N1CCC2(CC1)OCCO2 (stereo not drawn) | · | 80 | – | – | – | –
CN1C(=O)c2ccccc2NC(=O)[C@]12O[C@@H]2c1ccccc1 | – | · | · | · | · | ·
C=C1[C@@H](OC(C)=O)[C@]23C[C@@H]1[C@@H](OC(C)=O)CC2[C@]12C4C[C@H]3[C@H]1N(CC)C[C@]4(C)CC[C@@H]2O (stereo partly drawn) | – | · | · | · | · | ·
O=C(Cc1ccccc1)N1CCN(C2CCCC2)CC1 | – | – | – | – | – | –
Cc1cc(O)c(CN2CCN(c3ccccc3)CC2)cc1C | – | – | – | – | – | –
CC(=O)c1c(C)n(CCCOC(C)C)c2ccc(O)cc12 | – | 62 | – | – | 55 | –
Cc1ccc(O)c(CN2CCN(c3ccccc3)CC2)c1 | – | 93 | – | – | 72 | –
O=C(Cn1ncc2c3ccccc3n(Cc3ccccc3F)c2c1=O)N1CCC2(CC1)OCCO2 | -8.6 | – | – | – | 69 | –
O=C(Cn1ncc2c3ccccc3n(Cc3ccccc3)c2c1=O)N1CCC2(CC1)OCCO2 | -11 | – | · | – | 53 | –
Oc1cc2c(cc1CN1CCN(c3ccccc3)CC1)CCC2 | – | · | – | · | · | ·
Cc1cc(C)n2nc(SC(C)C(=O)N3CCC4(CC3)OCCO4)nc2n1 (stereo not drawn) | – | – | – | – | – | –
SMILES | Cav32 inh | CYP2C19 inhib | Pyk2 oligo antag | CYP2C19 activ | CYP2C9 inh | CYP2C9 activ
CN(C)C(=O)Oc1cccc2c(OC(=O)N(C)C)cccc12 | – | – | – | – | – | –
O=C(COc1ccccc1)N1CCN(C/C=C/c2ccccc2)CC1 | – | 63 | – | – | 70 | –
CC(O)CNc1ccc([N+](=O)[O-])c2cccnc12 (stereo not drawn) | · | · | – | · | · | ·
COC(=O)C1=CO[C@@H](C)[C@@H]2CN3CC[C@]4(C(=O)Nc5ccccc54)[C@@H]3C[C@H]12 | – | · | · | · | · | ·
COc1ccc(CN2CCN(c3ccccc3)CC2)c(C)c1C | – | 83 | – | – | – | –
CC(C)Oc1ccc(C2C(C#N)=C(N)Oc3c2c(=O)oc2ccccc32)cc1 (stereo not drawn) | – | – | – | – | 90 | –
O=C(NC(Cc1ccccc1)C(=O)N1CCC2(CC1)OCCO2)C1CCCCC1 (stereo not drawn) | – | – | – | – | – | –
COCCOC(=O)C1=C(N)Oc2c(c(=O)oc3ccccc23)C1c1ccncc1 (stereo not drawn) | – | 96 | – | – | 97 | –
CC(c1ccccc1)n1cncc1C(=O)N1CCCC1=O (stereo not drawn) | – | – | – | – | – | –
COc1ccc(C2C(C#N)=C(N)Oc3c2c(=O)oc2ccccc32)cc1Cn1cc([N+](=O)[O-])cn1 (stereo not drawn) | · | – | – | – | 97 | –
CCCC(C)C1C(C#N)=C(N)Oc2c1c(=O)oc1ccccc21 (stereo not drawn) | · | – | – | – | 70 | –
C=CCn1c(O)c(C(C)=NCc2cccnc2)c(=O)[nH]c1=O | – | 68 | – | – | – | –
Cc1ccc(N(C)C(=O)Oc2cccc3cccnc23)cc1 | – | 87 | – | – | – | –
CCN(CCNc1ccc([N+](=O)[O-])c2cccnc12)S(=O)(=O)c1ccc(Cl)cc1 | – | 61 | – | – | 51 | –
CCC(CO)Nc1ccc([N+](=O)[O-])c2cccnc12 (stereo not drawn) | – | 58 | – | – | – | –
O=C(Cn1cnc2ccccc2c1=O)NCC(=O)N1CCC2(CC1)OCCO2 | – | – | – | – | – | –
CCn1c(C)c(C(=O)O)c2cc(OC)ccc21 | – | – | – | – | – | –
O/N=C1\CCC2CN(C3CCCCC3)CC2C1 (stereo not drawn) | – | – | – | – | – | –
CCN1CCN(C(c2cccs2)C(C)NC(=O)Oc2ccccc2)CC1 (stereo not drawn) | – | · | · | · | · | ·
Oc1ccc(/C=N/NP(=S)(c2ccccc2)c2ccccc2)cc1 | · | 79 | – | – | 86 | –
COc1ccc2nc(/N=C/c3c(O)n(-c4cccc(Cl)c4)c(=O)[nH]c3=O)sc2c1 | – | – | – | – | – | –
O=C(COc1ccc(Cl)cc1)N1CCN(C/C=C/c2ccccc2)CC1 | – | – | – | – | – | –
Oc1ccc(Cl)cc1CN1CCN(Cc2ccccc2)CC1 | – | 90 | – | – | 56 | –
CC(=O)N1CC(=O)Nc2ccc(Cl)cc2C1c1ccc(F)cc1 (stereo not drawn) | – | – | – | – | – | –
CCn1c(=O)n(CC(=O)N2CCC3(CC2)OCCO3)c(=O)c2ccccc21 | – | – | – | – | – | –
Cc1ccc(C(=O)n2cc(CCN3CCS(=O)(=O)CC3)c3ccccc32)cc1 | – | – | – | – | – | –

Screening results as filed in PubChem.
